Measured values reported in PubChem BioAssay (NCATS).
Inconclusive results are not listed. Activity calls are given as the source filed them. Unless noted, the call rests on the fitted dose curve; in most records, active means well fitted curve in the direction sought with a large enough effect; inconclusive means small, poorly fitted or top-dose-only effect, or another doubt; inactive means no such curve, though single readings can be large; an effect the other way counts as inactive or inconclusive.

Key:
[1] = target: Glucocorticoid receptor (Homo sapiens) (UniProt P04150); test: GR-GFP Redistribution (AID 450;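 active means compounds whose dose series gives a full or clear partial fitted curve of increased nuclear translocation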; further: potency means the concentration at half of the fitted maximal effect); settings: U2OS GR-GFP nuclear translocation, laser cytometry, 2 h
[2] = target: Glucocorticoid receptor (Homo sapiens) (UniProt P04150); test: GR-EFC Redistribution (AID 451; calls by dose curve; further: potency means the concentration at half of the fitted maximal effect); settings: CHO-K1 GR-EFC translocation, beta-gal luminescence, 2 h
Procedure, shortened: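 Translocation of GR-ED fusion to nuclear EA restores b-gal, read by luminescence after 1 h room-temperature detection. Engineered CHO-K1 biosensor cells, 1,000/well, exposed 2 h at 37 C to titrations up to 46 uM final.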

[3] = target: Mitogen-activated protein kinase 10 (Mus musculus) (UniProt Q61831); test: JNK3 AlphaScreen Assay (AID 530; active means well fitted curve in either direction with a large enough effect, not every such curve was filed as active;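 further: kinase came from lysate of stimulated human HepG2 cells; signal reports phosphorylation of biotinylated GST-cJun 1-79 at Ser73 with 10 µM ATP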); settings: JNK3 lysate, c-Jun phosphorylation; series mostly up to 57.1 µM
Procedure, shortened: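 Compound titrations were preincubated 15 minutes at room temperature with substrate, antibody and pre-activated JNK3-containing HepG2 lysate. Reactions were started with 10 uM ATP and stopped with EDTA-containing bead buffer for AlphaScreen detection.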

[4] = target: Cytochrome P450 3A4 (Homo sapiens) (UniProt P08684); test: qHTS Assay for Activators of Cytochrome P450 3A4 (AID 885); settings: recombinant CYP3A4, Luciferin-PPXE luminescence, 60 min; series mostly up to 57.1 µM; further: nearly all actives have a fitted effect of over 65% in size
Procedure, shortened: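 Quantitative HTS format: compounds preincubated with 20nM human CYP3A4 and Luciferin-PPXE substrate at KM, reaction started by NADPH regeneration, stopped after 60 min, luciferase luminescence read 20 min later.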

[5] = target: Cytochrome P450 2C19 (Homo sapiens) (UniProt P33261); test: qHTS Assay for Inhibitors and Substrates of Cytochrome P450 2C19 (AID 899); settings: recombinant CYP2C19, luciferin-H EGE luminescence; series mostly up to 57.1 µM; further: nearly all actives have a fitted effect of over 60% in size; further: potency means the concentration at half of the fitted maximal effect
Procedure, shortened: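 Luminescence readout of luciferin formed from 10uM Luciferin-H EGE (KM level) by 5 nM CYP2C19 in 50mM KPO4. 60 min NADPH-driven reaction at 37C after 10 min compound preincubation; data scaled to 57uM ketoconazole inhibition.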

[6] = target: DNA dC->dU-editing enzyme APOBEC-3G (Homo sapiens) (UniProt Q9HC16); test: qHTS for inhibitors of Vif-A3G interactions: Validation (AID 588379); settings: Vif-A3G protein interaction assay; series mostly up to 46.1 µM
Procedure, shortened: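 HeLa cells stably expressing Vif and A3G-eYFP, 700 cells/well, incubated overnight at 37 deg C, then exposed to compound overnight at 37 deg C. Inhibition of Vif-mediated degradation read as increased yellow fluorescence (Ex 488/Em 500-530) by laser-scanning cytometry.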

[7] = system: Zika virus NS2B-NS3 protease; test: Primary screen GU AMC qHTS for Zika virus inhibitors (AID 1347154); settings: Zika NS2B-NS3 unlinked protease, AMC fluorogenic substrate; series mostly up to 54.1 µM; further: nearly all actives have a fitted effect of over 70% in size
Procedure, shortened: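 Fluorogenic AMC-substrate cleavage by noncovalent NS2B-NS3 protease complex (25 nM, pH 8.0 Tris buffer with Tween 20) followed for 15 minutes at room temperature (~20% conversion). Percent inhibition from ex340/em450 signal change, fitted by 4-parameter Hill equation.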

[8] = Primary qHTS for small molecule stabilizers of the endoplasmic reticulum resident proteome: Secreted ER Calcium Modulated Protein (SERCaMP) assay (AID 1508630); settings: SH-SY5Y GLuc-SERCaMP (Gaussia luciferase released on ER calcium loss) secretion, thapsigargin, luminescence; series mostly up to 38.4 µM
Procedure, shortened: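 GLuc-SERCaMP-expressing SH-SY5Y cells, pretreated 16 h with compound, are challenged with thapsigargin to empty ER calcium stores; after 4 h, coelenterazine is added directly to the medium and luminescence is imaged.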

[9] = target: 3',5'-cyclic-AMP phosphodiesterase 4B (Homo sapiens) (UniProt Q07343); test: qHTS Assay for Inhibitors of PDE-IV (AID 607; active means well fitted activation curve with a large enough effect in the main read-out, with a control signal flat, not every such curve was filed as active); settings: HEK293 ACTOne CNG channel cells, membrane potential fluorescence; series mostly up to 22.9 µM
Procedure, shortened: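 Live HEK293 cells with a modified cyclic nucleotide-gated (CNG) channel report intracellular cAMP via membrane-potential dye fluorescence (ex 535/em 590 nm). Endogenous PDE-IV was targeted. Compounds were tested at up to 22.9 uM final; RO 20-1724 100 uM served as control.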

[10] = target: Cytochrome P450 2C9 (Homo sapiens) (UniProt P11712); test: qHTS Assay for Inhibitors and Substrates of Cytochrome P450 2C9 (AID 883); settings: recombinant CYP2C9, luciferin-H luminescence, 60 min; series mostly up to 57.1 µM; further: nearly all actives have a fitted effect of over 60% in size; further: potency means the concentration at half of the fitted maximal effect
Procedure, shortened: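 Luminescent read-out of deoxyluciferin hydroxylation, normalized to 57uM sulphaphenazole (AC100). Reaction: 10nM enzyme, 100uM Luciferin-H (equal to KM), 25mM KPO4, 10 min compound preincubation, then 60 min with NADPH regeneration, both at 37C.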

[11] = target: Cytochrome P450 3A4 (Homo sapiens) (UniProt P08684); test: qHTS Assay for Inhibitors and Substrates of Cytochrome P450 3A4 (AID 884); settings: recombinant CYP3A4, Luciferin-PPXE luminescence; series mostly up to 57.1 µM; further: nearly all actives have a fitted effect of over 50% in size
Procedure, shortened: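 20 nM human CYP3A4 with 25 uM Luciferin-PPXE (at KM) in 200 mM KPO4, preincubated 10 min with compound; NADPH regeneration started a 60 min RT reaction. Luciferin detected by luminescence, normalized to 57 uM ketoconazole as full inhibition.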

[12] = target: Ubiquitin carboxyl-terminal hydrolase 1 (Homo sapiens) (UniProt O94782); test: Inhibitors of USP1/UAF1: Pilot qHTS (AID 504865); settings: purified USP1/UAF1, Ub-rhodamine cleavage fluorescence; series mostly up to 114 µM;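 further: rhodamine fluorescence freed from ubiquitin-rhodamine substrate followed over time; top concentration of the series differs between compounds; nearly all actives have a fitted effect of over 35% in size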
Procedure, shortened: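 Deubiquitinase activity followed as kinetic rhodamine fluorescence release from 150 nM Ub-Rho. 1 nM USP1/UAF1 with compound, after 15 min room-temperature preincubation, in HEPES pH 7.8 buffer containing TCEP, EDTA, BSA and Tween-20.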

[13] = target: Cytochrome P450 2D6 (Homo sapiens) (UniProt P10635); test: qHTS Assay for Inhibitors and Substrates of Cytochrome P450 2D6 (AID 891); settings: recombinant CYP2D6, luciferin-ME EGE luminescence; series mostly up to 57.1 µM; further: potency means the concentration at half of the fitted maximal effect; nearly all actives have a fitted effect of over 60% in size
Procedure, shortened: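 Human CYP2D6 (5 nM) with 30 uM Luciferin-ME EGE (at Km) in 100 mM KPO4, compound preincubated 10 min, then NADPH regeneration system for 60 min at room temperature. Luciferin read by luminescence; normalized to 1.43 uM quinidine.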

Measured: Potency

Sequence of Cytochrome P450 3A4 (Homo sapiens) (P08684 whole entry, looked up): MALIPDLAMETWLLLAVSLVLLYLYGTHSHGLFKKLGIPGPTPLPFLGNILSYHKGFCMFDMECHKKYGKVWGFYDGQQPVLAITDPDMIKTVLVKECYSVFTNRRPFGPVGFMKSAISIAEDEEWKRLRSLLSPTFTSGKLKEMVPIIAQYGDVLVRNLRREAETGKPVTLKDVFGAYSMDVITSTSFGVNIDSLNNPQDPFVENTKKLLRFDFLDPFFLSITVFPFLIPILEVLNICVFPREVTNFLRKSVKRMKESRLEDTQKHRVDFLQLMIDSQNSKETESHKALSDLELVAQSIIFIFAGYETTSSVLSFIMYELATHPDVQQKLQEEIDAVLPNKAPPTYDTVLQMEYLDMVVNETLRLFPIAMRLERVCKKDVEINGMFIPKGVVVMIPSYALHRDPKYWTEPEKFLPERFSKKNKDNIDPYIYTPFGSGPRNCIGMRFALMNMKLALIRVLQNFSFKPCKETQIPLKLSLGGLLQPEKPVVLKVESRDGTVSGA
Sequence of Cytochrome P450 2C9 (Homo sapiens) (P11712 whole entry, looked up): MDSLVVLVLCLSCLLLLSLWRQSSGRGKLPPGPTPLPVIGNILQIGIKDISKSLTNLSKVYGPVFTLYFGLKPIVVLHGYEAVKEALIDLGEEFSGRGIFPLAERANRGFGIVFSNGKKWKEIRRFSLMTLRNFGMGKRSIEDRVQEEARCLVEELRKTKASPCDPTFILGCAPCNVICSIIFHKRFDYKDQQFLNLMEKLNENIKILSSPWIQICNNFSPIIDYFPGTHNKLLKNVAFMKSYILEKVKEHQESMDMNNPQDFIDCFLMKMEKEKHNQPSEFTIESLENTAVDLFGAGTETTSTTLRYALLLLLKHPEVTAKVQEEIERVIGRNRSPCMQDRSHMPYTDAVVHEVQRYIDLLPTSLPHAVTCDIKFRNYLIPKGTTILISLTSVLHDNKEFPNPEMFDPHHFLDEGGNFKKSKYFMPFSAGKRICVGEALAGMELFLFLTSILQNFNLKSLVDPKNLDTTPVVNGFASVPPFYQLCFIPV
Sequence of Ubiquitin carboxyl-terminal hydrolase 1 (Homo sapiens) (O94782 whole entry, looked up): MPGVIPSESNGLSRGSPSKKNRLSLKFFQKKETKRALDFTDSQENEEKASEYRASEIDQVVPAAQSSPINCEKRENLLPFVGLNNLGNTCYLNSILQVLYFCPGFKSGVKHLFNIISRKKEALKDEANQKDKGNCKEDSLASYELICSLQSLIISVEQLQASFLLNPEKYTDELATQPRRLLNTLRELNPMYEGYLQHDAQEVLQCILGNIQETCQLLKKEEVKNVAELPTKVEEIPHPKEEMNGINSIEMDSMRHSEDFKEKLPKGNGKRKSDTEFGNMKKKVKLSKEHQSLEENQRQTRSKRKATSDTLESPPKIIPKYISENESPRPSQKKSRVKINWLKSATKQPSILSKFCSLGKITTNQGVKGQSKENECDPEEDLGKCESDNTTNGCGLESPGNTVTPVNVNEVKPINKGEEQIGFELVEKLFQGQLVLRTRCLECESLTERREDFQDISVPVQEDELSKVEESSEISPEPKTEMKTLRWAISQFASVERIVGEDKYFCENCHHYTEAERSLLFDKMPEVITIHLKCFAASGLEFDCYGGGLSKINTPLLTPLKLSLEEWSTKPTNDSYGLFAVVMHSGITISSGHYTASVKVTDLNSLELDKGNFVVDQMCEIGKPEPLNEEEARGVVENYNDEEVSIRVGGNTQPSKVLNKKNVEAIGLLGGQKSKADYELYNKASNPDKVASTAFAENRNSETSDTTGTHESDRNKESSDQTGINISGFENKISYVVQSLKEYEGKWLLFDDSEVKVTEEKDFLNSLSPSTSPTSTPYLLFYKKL
Sequence of Glucocorticoid receptor (Homo sapiens) (P04150 whole entry, looked up, the tested form may be a part): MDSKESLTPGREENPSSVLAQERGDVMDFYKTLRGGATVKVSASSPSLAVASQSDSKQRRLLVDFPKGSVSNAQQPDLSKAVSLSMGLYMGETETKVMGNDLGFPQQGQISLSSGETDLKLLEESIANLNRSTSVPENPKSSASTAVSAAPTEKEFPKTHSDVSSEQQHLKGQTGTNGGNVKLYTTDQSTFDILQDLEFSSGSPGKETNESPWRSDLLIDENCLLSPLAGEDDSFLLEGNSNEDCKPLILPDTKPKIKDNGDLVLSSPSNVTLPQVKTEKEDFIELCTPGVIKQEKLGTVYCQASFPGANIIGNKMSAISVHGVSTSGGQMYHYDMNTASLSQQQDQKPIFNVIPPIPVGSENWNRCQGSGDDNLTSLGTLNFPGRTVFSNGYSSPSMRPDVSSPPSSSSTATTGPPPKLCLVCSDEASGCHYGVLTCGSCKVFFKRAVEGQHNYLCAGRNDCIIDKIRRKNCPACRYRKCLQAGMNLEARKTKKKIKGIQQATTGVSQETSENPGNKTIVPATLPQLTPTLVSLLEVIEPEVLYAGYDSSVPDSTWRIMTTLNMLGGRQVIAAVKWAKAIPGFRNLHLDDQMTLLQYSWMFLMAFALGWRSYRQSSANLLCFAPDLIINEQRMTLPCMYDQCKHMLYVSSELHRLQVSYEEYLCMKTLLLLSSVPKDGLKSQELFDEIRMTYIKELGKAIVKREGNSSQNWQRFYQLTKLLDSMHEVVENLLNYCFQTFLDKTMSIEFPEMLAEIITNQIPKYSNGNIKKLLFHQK
Sequence of Cytochrome P450 2C19 (Homo sapiens) (P33261 whole entry, looked up): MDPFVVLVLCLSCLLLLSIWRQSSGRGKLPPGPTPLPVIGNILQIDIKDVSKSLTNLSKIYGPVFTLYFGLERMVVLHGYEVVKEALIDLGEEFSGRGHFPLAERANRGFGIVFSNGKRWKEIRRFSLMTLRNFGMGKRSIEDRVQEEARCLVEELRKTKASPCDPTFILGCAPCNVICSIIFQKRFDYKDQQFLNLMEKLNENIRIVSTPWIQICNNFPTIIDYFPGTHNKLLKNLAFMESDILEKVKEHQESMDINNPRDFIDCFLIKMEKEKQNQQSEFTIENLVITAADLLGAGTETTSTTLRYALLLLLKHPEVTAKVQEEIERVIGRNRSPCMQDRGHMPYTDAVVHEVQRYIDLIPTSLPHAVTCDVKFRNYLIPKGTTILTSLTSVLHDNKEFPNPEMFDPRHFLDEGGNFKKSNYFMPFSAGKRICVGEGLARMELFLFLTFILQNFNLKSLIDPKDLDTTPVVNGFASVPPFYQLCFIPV
Sequence of DNA dC->dU-editing enzyme APOBEC-3G (Homo sapiens) (Q9HC16 whole entry, looked up): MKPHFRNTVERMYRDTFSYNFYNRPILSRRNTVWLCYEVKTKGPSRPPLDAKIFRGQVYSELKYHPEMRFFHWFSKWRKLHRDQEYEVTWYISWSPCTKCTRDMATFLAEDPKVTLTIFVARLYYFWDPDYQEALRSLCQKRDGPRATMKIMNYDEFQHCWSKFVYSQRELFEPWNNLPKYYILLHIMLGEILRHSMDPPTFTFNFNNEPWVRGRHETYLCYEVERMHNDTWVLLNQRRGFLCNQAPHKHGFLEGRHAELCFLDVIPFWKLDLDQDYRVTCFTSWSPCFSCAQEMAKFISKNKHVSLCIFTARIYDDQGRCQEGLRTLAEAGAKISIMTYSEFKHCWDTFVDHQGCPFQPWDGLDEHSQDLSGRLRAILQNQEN
Sequence of 3',5'-cyclic-AMP phosphodiesterase 4B (Homo sapiens) (Q07343 whole entry, looked up): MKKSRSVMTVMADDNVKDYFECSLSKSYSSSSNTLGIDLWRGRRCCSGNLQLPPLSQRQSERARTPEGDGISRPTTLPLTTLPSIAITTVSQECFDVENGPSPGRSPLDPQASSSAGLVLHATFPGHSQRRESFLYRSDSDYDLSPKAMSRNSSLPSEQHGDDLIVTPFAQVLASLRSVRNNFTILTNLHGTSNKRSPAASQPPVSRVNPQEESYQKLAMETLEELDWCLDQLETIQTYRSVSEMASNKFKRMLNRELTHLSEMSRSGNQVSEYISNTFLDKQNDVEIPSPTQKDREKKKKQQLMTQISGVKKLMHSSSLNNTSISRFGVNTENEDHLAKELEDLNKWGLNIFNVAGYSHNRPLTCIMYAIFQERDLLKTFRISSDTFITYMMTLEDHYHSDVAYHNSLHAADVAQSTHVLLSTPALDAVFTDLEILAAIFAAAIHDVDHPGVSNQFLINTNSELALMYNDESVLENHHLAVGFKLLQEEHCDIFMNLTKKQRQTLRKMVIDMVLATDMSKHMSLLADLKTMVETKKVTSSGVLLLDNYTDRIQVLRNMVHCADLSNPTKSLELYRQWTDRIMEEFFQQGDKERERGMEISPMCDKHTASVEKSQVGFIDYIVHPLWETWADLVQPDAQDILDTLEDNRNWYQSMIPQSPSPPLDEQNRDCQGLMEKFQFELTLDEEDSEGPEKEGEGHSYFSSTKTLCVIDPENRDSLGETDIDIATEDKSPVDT
Sequence of Cytochrome P450 2D6 (Homo sapiens) (P10635 whole entry, looked up): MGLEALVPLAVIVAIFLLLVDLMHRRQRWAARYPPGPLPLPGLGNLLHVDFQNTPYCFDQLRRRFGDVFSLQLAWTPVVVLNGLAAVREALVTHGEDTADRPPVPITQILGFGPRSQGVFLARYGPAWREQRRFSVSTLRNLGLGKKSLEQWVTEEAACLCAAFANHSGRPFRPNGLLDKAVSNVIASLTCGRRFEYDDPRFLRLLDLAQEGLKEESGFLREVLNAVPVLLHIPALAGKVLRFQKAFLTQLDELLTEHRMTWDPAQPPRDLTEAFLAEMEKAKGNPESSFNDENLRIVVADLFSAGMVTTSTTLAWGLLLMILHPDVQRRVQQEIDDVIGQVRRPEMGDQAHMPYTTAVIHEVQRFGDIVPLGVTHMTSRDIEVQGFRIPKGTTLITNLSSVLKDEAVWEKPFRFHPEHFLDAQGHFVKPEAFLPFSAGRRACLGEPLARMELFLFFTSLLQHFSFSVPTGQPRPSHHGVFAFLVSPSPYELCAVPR

Cc1cc(C)c(S(=O)(=O)Nc2cccc(C(F)(F)F)c2)c(C)c1
inactive: [1] > 46 µM | [2] > 46 µM | [3] | [4] | [6] | [7] | [8]
active: [5] 3.16 µM

CSc1nc(N)c2ncn([C@H]3O[C@H](COP(=O)(O)OP(=O)(O)OP(=O)(O)O)[C@@H](O)[C@@H]3O)c2n1
inactive: [1] > 46 µM | [2] > 46 µM | [3] | [9] | [10] | [11] | [5] | [6] | [7] | [8]

COc1cc2c(cc1OC)C(c1ccc(N)cc1)=NNC(=O)C2
inactive: [1] > 46 µM | [2] > 46 µM | [3] | [9] | [4] | [6] | [7] | [8]

NC1=NCCCC1
inactive: [2] > 46 µM | [3] | [9] | [12] | [6] | [7] | [8]

COc1ccc(-c2ccc(=N)n(CCCC(=O)O)n2)cc1
inactive: [1] > 46 µM | [2] > 46 µM | [6] | [7] | [8]
active: [10] 3.16 µM | [13] 3.98 µM | [5] 0.158 µM

NCCCCCCNS(=O)(=O)c1ccc2c(Cl)cccc2c1
inactive: [2] > 46 µM | [3] | [6] | [7] | [8]

CNC(=O)[C@H]1O[C@H](n2cnc3c(NCc4cccc(I)c4)nc(Cl)nc32)[C@@H](O)[C@@H]1O
inactive: [1] > 46 µM | [2] > 46 µM | [9] | [6] | [7] | [8]

NCCCCNS(=O)(=O)c1ccc2c(Cl)cccc2c1
active: [10] 2 µM | [5] 0.0025 µM
inactive: [1] > 46 µM | [2] > 46 µM | [3] | [4] | [12] | [6] | [7] | [8]

COC(=O)Nc1ccc2[nH]cc(CCNC(C)=O)c2c1
inactive: [1] > 46 µM | [2] > 46 µM | [3] | [9] | [12] | [6] | [7] | [8]

CNC(=O)[C@H]1O[C@H](n2cnc3c(NCc4cccc(I)c4)ncnc32)[C@@H](O)[C@@H]1O
inactive: [1] > 46 µM | [2] > 46 µM | [3] | [4] | [6] | [7] | [8]

Cn1ccc2cc(NC(=O)Nc3cccnc3)ccc21
inactive: [1] > 46 µM | [2] > 46 µM | [9] | [6] | [7] | [8]
